Screening results deposited in PubChem BioAssay by Pan Lab, Icahn School of Medicine at Mount Sinai.
Only a selection was taken, and hits are over-represented in it overall.
RBX1-CUL1 inh: inhibitors of human ROC1-CUL1 ubiquitin ligase activity; inhibition, % at 10 µM; actives 0.6% (n = 140,000); E3 ubiquitin-protein ligase RBX1 (Homo sapiens) + Cullin-1 (Homo sapiens), P62877+Q13616; in vitro K48 di-Ub FRET, acceptor:donor ratio, 45 min; in the data active = inhibition above about 25%
Numbers stand for hits; . = inactive.

SMILES	RBX1-CUL1 inh
Cc1cc(/C=C2\C(=O)NN(c3ccccc3)C2=O)c(C)n1-c1ccc(Cl)c(Cl)c1	.
C[C@@H]1CN(C(=O)CCc2nnc(Cc3c[nH]c4ccccc34)o2)C[C@H](C)O1	.
O=C1NCCN(Cc2cccnc2)C1CC(=O)N1CCOc2ccccc2C1 (centres undefined)	.
O=C(Cc1ccccc1Cl)N1CCN(c2ncccn2)CC1	.
COC(=O)c1ccc2c(c1)C1C=CCC1C(c1ccc([N+](=O)[O-])cc1)N2 (centres undefined)	.
CCOc1cc(/C=C2\N=C(c3ccccc3)OC2=O)ccc1OCc1ccc(Cl)cc1	.
O=C1Nc2ccc(Br)cc2/C1=C\c1nc2ccccc2c(=O)n1-c1cccc(C(=O)O)c1	31.7
COc1ccccc1/C=C1/C(=O)NN(c2ccc(Br)cc2)C1=O	.
O=C1NC(=O)C(=Cc2cc(Cl)c(OCc3ccc(C(=O)O)cc3)c(Cl)c2)C(=O)N1	.
COc1ccc(C2C3=C(N=c4s/c(=C/c5ccc(C(=O)O)cc5)c(=O)n42)c2ccccc2CC3)cc1OC (centres undefined)	91.7
COc1cccc(C2c3[nH]c4ccccc4c3CCN2Cc2ccc(CO)o2)c1OC (centres undefined)	.
CCC(=O)Nc1cccc(OC)c1	.
Cc1ccc2c(c1)C(=O)c1ccccc1CS2	.
Cc1ccc(Cl)cc1N1CCN(S(=O)(=O)Cc2ccccc2F)CC1	.
CC(=O)Nc1nnc(SCC2=Nc3c(Cl)cccc3C(=O)C2)s1	.
O=C(NCCC1=CCCCC1)c1ccco1	.
CC(C)(C)C1CCc2c(sc(NC(=O)c3ccco3)c2C(=O)NCc2ccco2)C1 (centres undefined)	.
O=C1NN(c2ccccc2)C(=O)/C1=C/c1ccccc1OCc1ccc(Cl)c(Cl)c1	.
Cn1c(=O)c2c(=O)c3ncnnc3[nH]c2n(C)c1=O	.
C#CC(C)(C)OCC(O)CN1CC(C)CC(C)C1 (centres undefined)	.
COc1cc(/C=C2\SC(=O)N(c3ccc(Cl)cc3)C2=O)cc(Cl)c1O	63
O=C1C(=O)N(c2nnc(SCc3ccc(Cl)cc3)s2)C(c2cccs2)C1C(=O)c1cc2ccccc2o1 (centres undefined)	45
Cc1c(C(c2ccc(O)cc2)C2C(=O)Oc3ccccc3C2=O)c(=O)n(-c2ccccc2)n1C (centres undefined)	.
CCCCCCCCCCCCCCCCCCN(C)c1ccc(/C=C/c2cc[n+](C)cc2)cc1	.
CCC(C)NS(=O)(=O)c1ccc(Cl)c2ccccc12 (centres undefined)	.
SMILES	RBX1-CUL1 inh
Cc1nc2c(C(=O)NCC3CCN(c4cnn(C)c(=O)c4)C3)cccc2[nH]1 (centres undefined)	.
CCOc1ccc(N2C(=O)/C(=C/c3cccn3-c3cccc(C(=O)O)c3)C(=O)NC2=S)cc1	.
Cc1cccc(N2CC(C)Cn3c2nc2c3c(=O)n(C)c(=O)n2C)c1 (centres undefined)	.
CCOC(=O)C(C(=O)/C=C/C(=O)C(C(=O)OCC)C(=O)OCC)C(=O)OCC	.
NN1C(=O)/C(=C/c2ccc(-c3cccc(Cl)c3)o2)SC1=S	.
COc1ccc(-c2occ(C(=O)O)c2C(=O)O)cc1	47.0
CC1=NN(c2ccccc2)C(=O)/C1=C(\C)c1ccc(-c2ccccc2)cc1	.
O=C([O-])Cc1c(O)on[n+]1Cc1ccccc1	.
Cc1ccc(N2C(=O)/C(=C/c3cccn3-c3cccc(C(=O)O)c3)C(=O)NC2=S)c(C)c1	97.5
CSc1ccccc1NC(=O)CN1CCN(c2ccccc2)CC1	.
CCCCCC(=O)Nc1scc(-c2ccc(Cl)cc2)c1C(=O)OCC	.
CN1C(=O)C(=C/C=C/c2ccco2)C(=O)N(C)C1=S	45
CC(=O)Oc1ccc2occ(C(=O)c3ccccc3)c2c1	.
Cc1c(C(=O)Nc2ccccc2)nnn1-c1ccccc1	.
O=C(Nc1nnc(-c2ccc(F)cc2)s1)c1cccs1	.
CCOc1ccccc1N1CCN(C(=O)c2cc3nc(-c4ccc(Cl)s4)cc(C(F)(F)F)n3n2)CC1	.
CCOC(=O)c1c(C(=O)OCC)c(C)n(-c2ccccc2C(=O)O)c1C	35.7
Cc1cccc(OCCCn2c(CCCO)nc3ccccc32)c1	.
Cc1ncc(CN2CCC3(CCCN(CCCc4ccccc4)C3)C2)cn1 (centres undefined)	.
Cc1ccc(C(=O)c2coc3c2C(=O)C(=O)C(Br)=C3)cc1	95.7
O=C1S/C(=C\c2ccccc2C(F)(F)F)C(=O)N1c1ccc(Cl)cc1	.
CN=C1CC=C(Br)C=C(C(=O)/C=C/c2ccc(C#N)cc2)C1=O	.
CN=C1CC=C(Br)C=C(C(=O)/C=C/c2ccc(Cl)cc2Cl)C1=O	.
CCc1ccc(/C=C2\C(=O)NN(c3ccc(Cl)c(Cl)c3)C2=O)cc1	81
Cn1c(Cc2ccccc2)nnc1SCc1ccc(Cl)cc1	.
O=C(/C=C/c1cccnc1)c1ccc2c(c1)OCCO2	71
O=C1CCCc2c1c1cccc3c1n2CCC3	.
Clc1ccccc1-c1ccc(CNC2CC2)o1	.
CCOC(=O)c1cccc(-n2c(C)cc(/C=C3\C(=O)NC(=O)N(c4ccc(C)c(C)c4)C3=O)c2C)c1	.
